Screens from PubChem.
In the library only some 9% were active in any assay of this set; here they are far more common.
ALDH1A1 block: inhibitors of human aldehyde dehydrogenase 1A1 | Potency, µM (highest dose often 75.3 µM), for inactives: top-dose activity, negative = inhibition, actives largely listed as inhibitors | 220,000 compounds, 7.3% hits | AID 1030 | Purified ALDH1A1, NADH fluorescence, propionaldehyde substrate;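 further: potency means the concentration at half of the fitted maximal effect; plate controls were no enzyme wells and a reference inhibitor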
IMPase inh: IMPase inhibition in cells | CHO-M1 cells, IP1 accumulation, HTRF TR-FRET ratio | inhibition (IP1 accumulation), % at 46.1 µM | 120,000 tested, under 10 active; active means well fitted curve in the direction sought with a large enough effect in the signal ratio, not every such curve was filed as active; inconclusive means small, poorly fitted or top-dose-only effect, or a change in a side signal; inactive means no such curve, though single readings can be large or run the other way; the % refers to the signal ratio;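 further: cells stimulated with carbachol in lithium chloride buffer; plate controls were DMSO basal wells for no effect and reference inhibitor wells for full effect; higher means more IMPase inhibition seen as more IP1 and lower FRET ratio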
Target sequence (P97697 whole entry, looked up): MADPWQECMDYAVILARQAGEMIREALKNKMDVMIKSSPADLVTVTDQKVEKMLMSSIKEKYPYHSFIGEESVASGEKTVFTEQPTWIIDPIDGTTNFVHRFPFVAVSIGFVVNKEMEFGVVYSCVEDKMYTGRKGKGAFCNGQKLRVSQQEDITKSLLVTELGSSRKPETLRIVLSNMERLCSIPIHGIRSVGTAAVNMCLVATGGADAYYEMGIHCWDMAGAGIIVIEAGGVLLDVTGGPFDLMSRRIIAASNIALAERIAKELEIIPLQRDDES
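The IP-One HTRF competitive assay in carbachol-stimulated CHO-M1 cells quantifies cellular IP1. Compounds spanned up to 46 uM final, and activity is expressed as AC50 from concentration-response fits of the ratio and donor data.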
HPGD block: HPGD (human) dehydrogenase inhibition. 150,000 compounds, 4.3% hits. P15428. Potency, µM, without a hit: at the top dose activity change, negative = inhibition, actives largely listed as inhibitors. purified HPGD, NADH fluorescence kinetic, PGE2 substrate; further: potency means the concentration at half of the fitted maximal effect
Target sequence (P15428 whole entry, looked up): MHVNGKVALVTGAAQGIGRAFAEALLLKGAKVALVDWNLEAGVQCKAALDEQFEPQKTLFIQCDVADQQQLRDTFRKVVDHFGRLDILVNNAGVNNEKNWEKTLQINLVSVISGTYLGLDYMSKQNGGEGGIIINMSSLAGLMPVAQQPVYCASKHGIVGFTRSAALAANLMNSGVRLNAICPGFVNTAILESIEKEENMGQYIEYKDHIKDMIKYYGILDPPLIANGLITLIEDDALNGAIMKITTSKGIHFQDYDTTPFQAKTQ
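NADH formation kinetics: reaction with 30 uM PGE2 and 1 mM NAD+ (final), 20 nM enzyme, Tris-HCl pH 8 with Tween 20, after 15 min compound preincubation at room temperature. Fluorescence change, last versus first of five reads.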
Numbers without * were called inactive; u = inconclusive; x = not tested or not shown; [ ] = remark or other dose. Unless noted, the call rests on the fitted dose curve; in most records, active means well fitted inhibition curve with a large enough effect (not every such curve was filed as active); inconclusive means small, poorly fitted or top-dose-only effect, or another doubt; inactive means no such curve, though single readings can be large or run the other way. Unless noted, on the % scale 0 is the no-effect control and ±100 the full control effect.

SMILES | ALDH1A1 block | IMPase inh | HPGD block
CC(C)CC(=O)Nc1ccc(-c2cn3ccsc3n2)cc1 | 0% | 5 | 25µM*
CCN(CC)c1ccc(NC(=O)c2nc3nc(C)cc(C(F)F)n3n2)cc1 | 11µM* | u | 22µM*
O=C(NCc1ccco1)c1ccccc1Br | 9% | -7 | 2µM*
Cc1ccc(C2CCN(C(=O)Nc3ccccc3)C2)cc1 (centres undefined) | -7% | 2 | -20%
O=C1c2ccc(O)c(O)c2C(=O)c2c(O)ccc(O)c21 | u | x | 11µM*
CN(Cc1ccccc1)S(=O)(=O)c1ccc2c(c1)NC(=O)CC(=O)N2 | u | x | -13%
O=C(CCSCCC(=O)Nc1c(F)c(F)c(F)c(F)c1F)Nc1c(F)c(F)c(F)c(F)c1F | 1% | x | x
Cc1cc(=O)oc2cc(OCC(=O)Nc3c(C(C)C)cccc3C(C)C)ccc12 | x | -11 | x
C=CCNC(=O)c1ccc(C(=O)c2ccccc2)cc1 | u | 2 | 13µM*
Cc1ccc(C(=O)NNC(=O)c2cccnc2SCc2cccc([N+](=O)[O-])c2)cc1 | 4% | -3 | -15%
CC1CCN(c2nc(-c3ccco3)c3c(c2C#N)CC(C)(C)OC3)CC1 | u | 13 | u
CC(C)c1ccc(N2CC(C)(C)C2=O)cc1 | -1% | x | x
COC(=O)c1cnn(-c2cc(Oc3ccccc3)ncn2)c1N | u | -6 | x
Cc1cccc(C(=O)NC(=S)N2CCc3ccccc3C2)c1 | u | x | -19%
COc1cc(/C=C(\C#N)C(N)=O)cc(CSc2nc3ccccc3s2)c1O | u | 4 | 40µM*
COc1ccc(/C=C2\C(=O)ON=C2c2cccc([N+](=O)[O-])c2)cc1 | 18µM* | x | x
CCOc1cccc(/C=N/NC(=O)CC2C(=O)NN=C2C)c1O (centres undefined) | 0% | x | x
CCOC(=O)CSc1nc2c(sc(=S)n2Cc2ccco2)c(=O)n1-c1ccc(F)cc1 | -15% | 15 | -16%
CC1CCC2CC1C2(C)C (centres undefined) | -3% | x | -4%
O=C(OCC(=O)N1CCc2ccccc2C1)c1cccc([N+](=O)[O-])c1 | 0% | 3 | 4%
CCOc1cc(C2NC(=O)c3c(sc4c3CCN(C)C4)N2)ccc1OC(=O)c1ccccc1Cl (centres undefined) | x | -4 | x
CC1(C)CCC(=O)N[C@H]1CC(=O)C[C@H]1NC(=O)CCC1(C)C | 4%[13.5 µM] | x | 2%
C/C(=N\Nc1nc2ccccc2s1)c1cccs1 | 5% | x | 14µM*
Cc1ccc(C(N)=Nc2ccccc2)cc1 | 10%[13.5 µM] | x | -7%
COc1cccc(CNC(=O)C23CN(Cc4ccccc4)CC2C(c2ccc([N+](=O)[O-])cc2)=NO3)c1 (centres undefined) | u | 4 | -8%
SMILES | ALDH1A1 block | IMPase inh | HPGD block
COc1nccnc1NS(=O)(=O)c1ccc(NC(=S)NC(=O)c2cccc(F)c2)cc1 | u | x | -8%
CCOC(=O)CNc1c(-c2ccccc2)nc2ccc(Cl)cn12 | u | -13 | u
Cn1nccc1C(=O)NC(=S)Nc1sc2c(c1C#N)CCCCC2 | u | -1 | -6%
C=CCn1c(SCCN2CCCCC2)nc2c1c(=O)[nH]c(=O)n2C | -11% | 14 | -9%
Cc1ccc2nc(NC(=O)C3CC(=O)N(Cc4ccco4)C3)sc2c1 (centres undefined) | -11% | x | x
O=C(NCc1ccco1)Nc1ccc(Br)cc1 | 3% | 2 | -8%
O=C(CCl)N(c1ccccc1)C1CCCCC1 | 0.035µM* | x | x
O=C(CN(CCc1ccccc1)C(=O)Cn1nnc(-c2cccs2)n1)NCc1ccco1 | 13µM* | -5 | -20%
O=C(NC1CCCCC1)c1cc(Cl)ccc1[N+](=O)[O-] | 0% | x | 1%
O=C(Nc1ncc(Cc2ccc(SC(F)F)cc2)s1)c1ccc(OC(F)F)cc1 | u | x | -29%
CN(C)S(=O)(=O)c1cc(S(=O)(=O)N(C)C)c(Cl)cc1N | 13µM* | 4 | -6%
CCOc1ccc(C(=O)NC(=S)Nc2ccccc2OC)cc1[N+](=O)[O-] | 8.9µM* | x | -9%
Cc1ccccc1NC(=O)C(=O)c1cn(C)c2ccccc12 | 5% | x | x
CCOC(=O)C1CSC(Cc2ccc(OCc3ccc([N+](=O)[O-])cc3)cc2)N1 (centres undefined) | 5% | x | -23%
O=C(COC(=O)Cn1cnc2ccccc21)NCCc1ccccc1 | -6% | 1 | -7%
COc1ccc(CC(=O)N2CCN(C(=O)Cc3ccc(OC)cc3)CC2)cc1 | -9% | 1 | -1%
COc1ccc(-c2cc(C(=O)OCC(=O)c3cccc([N+](=O)[O-])c3)c3cc(C)ccc3n2)cc1 | 12% | x | -2%
Cc1noc(C)c1-c1nccc(N(C)Cc2ccco2)n1 | 14µM* | x | x
O=C(CSc1nc2nc3c(cc2c(=O)n1-c1ccccc1)CCCC3)Nc1cccc2ccccc12 | 7.9µM* | -9 | -10%
CCOC(=O)c1sc2nc3c(SCC(=O)O)cc(C(=O)c4ccccc4O)cn3c(=O)c2c1C | 1% | x | x
COCC(=O)Nc1ccc(C)c(Cl)c1 | -4% | -2 | 14µM*
O=C1CCC([N+](=O)[O-])C(c2cc3c(cc2Cl)OCO3)N1 (centres undefined) | 6% | x | x
C=CCn1c2ccccc2c2nnc(SCC(=O)Nc3c(C)n(C)n(-c4ccccc4)c3=O)nc21 | -9% | 2 | -7%
COc1ccc(-c2c3c([nH]c(=S)c2C#N)CCC3)cc1 | 14µM* | u | 10µM*
CCOc1ccc(N2C(=O)CC(N3CCOCC3)C2=O)cc1 (centres undefined) | u | 5 | -9%
SMILES | ALDH1A1 block | IMPase inh | HPGD block
COc1ccc(CCNC(=O)CSc2ccc(-c3ccncc3)nn2)cc1 | -4% | x | x
CC1CCCC(C)N1C(=S)SCC(=O)O (centres undefined) | -15% | x | x
Cc1cc(C)n(-c2nc3cc(Cl)ccc3nc2Nc2ccc(CC(=O)O)cc2)n1 | x | 5 | x
Oc1ccc(C(=S)N2CCN(c3cccc(Cl)c3)CC2)cc1 | 7.9µM* | x | x
COc1ccc(CNC(=O)CSc2nnnn2-c2ccccc2)cc1 | 11µM* | -4 | -10%
CC(C)c1onc(C(=O)N2CCN(Cc3ccccc3)CC2)c1[N+](=O)[O-] | 2.5µM* | x | -8%
COc1cccc(/C=C(\CC(=O)O)c2nc3ccccc3s2)c1 | -3% | x | x
CSC1=Nc2sc3c(c2C2=NCCN12)CCCC3 | 14µM* | 27 | x
CC(=O)OC1CC[C@]2(C)C(CC(OC(C)=O)[C@]3(C)C2CC[C@@]2(C)C(c4ccoc4)OC(=O)C4O[C@]432)C1(C)C (some centres undefined) | -5% | x | -6%
OC(COc1ccc(CN2CCCCO2)cc1)CN1CCCCC1 (centres undefined) | 7% | x | x
Cc1ccc(/C=C/C(=O)N2CCN(c3cccc(C(F)(F)F)c3)CC2)cc1 | -4% | 4 | -14%
C1CCc2nnc(-c3nnc4n3CCCCC4)n2CC1 | 6% | 1 | -8%
O=c1oc2ccccc2c(N2CCCCC2)c1CN1CCCC1 | -12% | 12 | -6%
COc1ccc(NC(=O)C2CCCO2)cc1Cl (centres undefined) | u | 0 | 16µM*
COc1ccc(CNC(=O)c2cnc(C)cn2)c(OC)c1 | u | 7 | -6%
Cc1ccc(N2C(=O)c3ccccc3C2Nc2ccc(S(=O)(=O)N3CCOCC3)cc2)nc1 (centres undefined) | u | -5 | -7%
O=C(Cc1ccccc1)NNC(=S)Nc1ccc(Cl)cc1 | 25µM* | x | -7%
COc1ccc(C(=O)NC(=S)Nc2ccc3c4c(cccc24)CC3)cc1OC | 13µM* | x | -15%
COc1ccc(/C=N/NC(=O)c2cc(C(C)(C)C)[nH]n2)cc1COc1ccc(F)cc1F | -5% | x | x
COC(CSc1ncnc2c1oc1nc3c(cc12)COC(C)(C)C3)OC | 3.2µM* | x | x
O=C(O)CN1C(=O)C2C3CC(C2C1=O)C1C(c2ccccc2)c2sc(=O)[nH]c2SC31 (centres undefined) | 9% | x | -2%
